The source made the active and inactive calls.
What was measured:
[1] = system: Human papillomavirus type 1a protein E7 (residues 44-93); assay: HPV1a E7 fragment binders on microarrays, primary screen, biochemical, small-molecule microarray, residues 44-93, 635 nm fluorescence (AID 1108); conditions: small-molecule microarray binding, fluorescence 635 nm; higher = more signal;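 further: E7 fragment applied at 1 µg/mL in TBST for 1 h at 4 C; score combines spot fluorescence with its signal to noise ratio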
[2] = modulators of HCV replicon luciferase signal, primary screen, HCV replication inhibitor project, Huh7 cells, luciferase reporter (AID 1109); conditions: 48 h, higher = more signal;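 further: huh7 hepatoma cells harbouring a luciferase neomycin HCV replicon reporter; luciferase luminescence as measure of HCV replicon replication; test concentration not given here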
[3] = target: Left-right determination factor 2 (Homo sapiens) (UniProt O00292); assay: LEFTY2 binders on small-molecule microarrays, primary screen, biochemical, small-molecule microarray, 635 nm fluorescence scan (AID 1110); conditions: LEFTY2 binding, higher = more signal
Left-right determination factor 2 (Homo sapiens), sequence (O00292 whole entry, looked up): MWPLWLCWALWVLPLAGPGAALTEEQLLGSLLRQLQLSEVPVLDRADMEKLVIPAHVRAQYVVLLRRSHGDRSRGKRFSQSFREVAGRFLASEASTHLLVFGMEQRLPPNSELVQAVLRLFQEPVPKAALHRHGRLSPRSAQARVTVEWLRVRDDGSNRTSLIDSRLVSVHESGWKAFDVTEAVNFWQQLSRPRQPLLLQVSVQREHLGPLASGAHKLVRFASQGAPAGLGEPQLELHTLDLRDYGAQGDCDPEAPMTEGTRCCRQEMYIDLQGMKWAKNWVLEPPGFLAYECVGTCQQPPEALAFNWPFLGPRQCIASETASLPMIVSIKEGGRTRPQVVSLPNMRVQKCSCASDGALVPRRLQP

[4] = target: Calmodulin-1 (Homo sapiens) (UniProt P0DP23); assay: CALM1 binders on microarrays, EGTA buffer, profiling panel, biochemical, small-molecule microarray, Cy5-labelled CALM1 (AID 1111); conditions: Cy5-CALM1 binding fluorescence, higher = more signal;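 further: labelled calmodulin applied in Tris saline Tween buffer holding calcium plus EGTA and DTT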
[5] = target: Calmodulin-1 (Homo sapiens) (UniProt P0DP23); assay: calcium-bound CALM1 binders on microarrays, profiling panel, artefact control for SMM control-protein annotation, biochemical, small-molecule microarray, Cy5-labelled CALM1, plus calcium (AID 1112); conditions: Cy5-CALM1 binding fluorescence, higher = more signal;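 further: score merges spot fluorescence with signal to noise from triplicate slides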
[6] = small-molecule microarray binders of probe aWnt5a, primary screen, biochemical, biotinylated probe, 635/667 nm fluorescence (AID 1113); conditions: higher = more signal;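 further: score merges 667 nm fluorescence intensity with signal-to-noise per printed feature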
[7] = small-molecule microarray binders of probe aShh, primary screen, biochemical, biotinylated probe, 635/667 nm fluorescence (AID 1114); conditions: higher = more signal;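 further: probe is biotin-labelled aShh protein from a stem cell growth factor screen; measures binding of labelled protein to compounds printed on the slide; score merges feature fluorescence at 667 nm with signal-to-noise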
[8] = small-molecule microarray binders of probe aNog, primary screen, biochemical, biotinylated probe, 635/667 nm fluorescence (AID 1115); conditions: higher = more signal;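 further: probe is biotinylated aNog protein used at 0.15 µg/mL for 1 h at 4 C; z-score combines 667 nm fluorescence of each spot with its signal to noise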
[9] = target: Torsin-1A-interacting protein 1 (Homo sapiens) (UniProt Q5JTV8); assay: LAP1 binders from COS7 cell lysate, primary screen, small-molecule microarray, 635/667 nm fluorescence (AID 1116); conditions: COS7-hLAP1 lysate binding, 635 nm fluorescence, higher = more signal
Torsin-1A-interacting protein 1 (Homo sapiens), sequence (Q5JTV8 whole entry, looked up): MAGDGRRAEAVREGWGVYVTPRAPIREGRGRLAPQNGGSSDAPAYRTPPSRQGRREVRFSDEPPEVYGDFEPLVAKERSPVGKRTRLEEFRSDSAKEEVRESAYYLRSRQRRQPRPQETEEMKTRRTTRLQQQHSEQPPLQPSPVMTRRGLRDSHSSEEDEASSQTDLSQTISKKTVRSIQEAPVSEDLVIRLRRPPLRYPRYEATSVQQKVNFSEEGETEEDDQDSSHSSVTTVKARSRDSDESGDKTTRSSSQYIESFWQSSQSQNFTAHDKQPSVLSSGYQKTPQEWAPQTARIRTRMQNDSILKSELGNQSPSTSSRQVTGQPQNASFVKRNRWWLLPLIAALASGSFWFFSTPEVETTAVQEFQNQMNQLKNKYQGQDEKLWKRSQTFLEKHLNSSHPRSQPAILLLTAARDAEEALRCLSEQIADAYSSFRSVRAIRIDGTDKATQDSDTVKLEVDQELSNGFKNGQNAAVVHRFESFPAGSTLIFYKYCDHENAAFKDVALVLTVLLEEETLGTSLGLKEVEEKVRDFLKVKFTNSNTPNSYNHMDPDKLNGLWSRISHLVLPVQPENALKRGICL

[10] = target: Alpha-bungarotoxin (Bungarus multicinctus) (UniProt P60615); assay: alpha-bungarotoxin binders on microarray, profiling panel, artefact control for SMM control protein annotation, biochemical, small-molecule microarray, Alexa647 label, 635/667 nm fluorescence (AID 1117); conditions: alpha-BTX-A647 binding fluorescence, higher = more signal
Alpha-bungarotoxin (Bungarus multicinctus), sequence (P60615 whole entry, looked up): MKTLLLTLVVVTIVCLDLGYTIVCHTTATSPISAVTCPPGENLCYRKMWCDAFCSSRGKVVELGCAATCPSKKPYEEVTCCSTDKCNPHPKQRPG

[11] = target: Albumin (Bos taurus) (UniProt P02769); assay: bovine serum albumin binders on microarray, profiling panel, artefact control for SMM control protein annotation, biochemical, small-molecule microarray, Alexa647 label, 635/667 nm fluorescence (AID 1118); conditions: BSA-A647 binding, fluorescence 635 nm, higher = more signal;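 further: score merges 667 nm emission intensity and signal-to-noise per printed compound spot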
Albumin (Bos taurus), sequence (P02769 whole entry, looked up): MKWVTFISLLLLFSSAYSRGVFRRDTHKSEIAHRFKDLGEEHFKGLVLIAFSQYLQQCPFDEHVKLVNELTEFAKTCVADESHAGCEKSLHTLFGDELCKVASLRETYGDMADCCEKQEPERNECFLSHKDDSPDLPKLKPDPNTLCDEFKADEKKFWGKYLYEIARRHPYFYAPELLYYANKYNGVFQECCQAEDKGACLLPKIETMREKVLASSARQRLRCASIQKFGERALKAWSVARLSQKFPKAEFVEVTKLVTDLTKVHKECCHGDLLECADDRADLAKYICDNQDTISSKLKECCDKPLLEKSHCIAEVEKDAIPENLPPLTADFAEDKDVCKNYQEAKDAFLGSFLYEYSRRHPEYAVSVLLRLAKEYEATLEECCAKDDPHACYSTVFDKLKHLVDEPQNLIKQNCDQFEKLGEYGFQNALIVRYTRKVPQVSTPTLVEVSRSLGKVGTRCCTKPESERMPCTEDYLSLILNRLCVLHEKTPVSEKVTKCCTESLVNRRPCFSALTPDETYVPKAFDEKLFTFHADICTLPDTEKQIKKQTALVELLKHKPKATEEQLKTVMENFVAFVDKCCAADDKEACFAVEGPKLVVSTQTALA

[12] = small-molecule microarray binders of probe aXIP, primary screen, biochemical, NeuroSMM set, 635/667 nm fluorescence (AID 1119); conditions: higher = more signal, called active from +8 up or from −8 down;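 further: probe is the protein aXip251-270 applied at 1 µg/mL to compound-printed slides; binding of probe to printed compounds measured as 667 nm fluorescence plus signal to noise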
[13] = small-molecule binders of probe aNOTCH3, primary screen, biochemical, small-molecule microarray, 635/667 nm fluorescence (AID 1120); conditions: higher = more signal;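 further: probe is a biotin-tagged antibody raised against NOTCH3 rather than NOTCH3 protein; score merges spot fluorescence near 667 nm with spot signal to noise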
[14] = small-molecule binders of probe aNOTCH2, primary screen, biochemical, small-molecule microarray, 635/667 nm fluorescence (AID 1121); conditions: higher = more signal;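 further: score merges feature fluorescence read at 667 nm with its signal to noise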
[15] = target: Carbonic anhydrase 2 (Homo sapiens) (UniProt P00918); assay: CAII small-molecule binders, profiling panel, biochemical, small-molecule microarray, Alexa647-labelled CAII (AID 1122); conditions: CAII-A647 binding fluorescence, higher = more signal
[16] = COS7 lysate on small-molecule microarray, probe aHis, 635 nm (AID 1123); conditions: COS7 cell lysate, fluorescence, higher = more signal;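 further: z-score combines 667nm fluorescence intensity with signal-to-noise per printed compound spot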
[17] = compound binding in COS7 lysate, probe aLAP1, primary screen, cell lysate, small-molecule microarray (AID 1124); conditions: probe aLAP1, fluorescence, higher = more signal;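 further: lysate comes from COS7 cells expressing LAP1 and is applied at 0.3 µg/mL; score merges spot fluorescence near 667 nm with signal-to-noise over triplicate slides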
[18] = system: Sam68 (KHDRBS1); assay: Sam68 small-molecule binders, primary screen, biochemical, small-molecule microarray, 635 nm fluorescence (AID 1125); conditions: small-molecule microarray binding, higher = more signal;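 further: score merges 667 nm channel intensity with signal to noise over triplicate slides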
[19] = system: Chordin-like protein 2 (CHRDL2); assay: CHRDL2 small-molecule binders, primary screen, biochemical, small-molecule microarray, 635 nm fluorescence (AID 1126); conditions: small-molecule microarray binding, fluorescence 635 nm; higher = more signal;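 further: printed compound slides probed with Chrdl2 protein at 4 µg/mL for 1 h at 4 C; score merges 667 nm emission intensity with signal to noise over three replicate slides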
[20] = target: Concanavalin-A (Canavalia ensiformis) (UniProt P02866); assay: ConA small-molecule binders, primary screen, artefact control for SMM control protein annotation, biochemical, small-molecule microarray, Alexa647 label, 635 nm (AID 1127); conditions: ConA-A647 binding fluorescence, higher = more signal;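 further: z combines 667 nm emission intensity with signal-to-noise across three replicate slides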
Concanavalin-A (Canavalia ensiformis), sequence (P02866 whole entry, looked up): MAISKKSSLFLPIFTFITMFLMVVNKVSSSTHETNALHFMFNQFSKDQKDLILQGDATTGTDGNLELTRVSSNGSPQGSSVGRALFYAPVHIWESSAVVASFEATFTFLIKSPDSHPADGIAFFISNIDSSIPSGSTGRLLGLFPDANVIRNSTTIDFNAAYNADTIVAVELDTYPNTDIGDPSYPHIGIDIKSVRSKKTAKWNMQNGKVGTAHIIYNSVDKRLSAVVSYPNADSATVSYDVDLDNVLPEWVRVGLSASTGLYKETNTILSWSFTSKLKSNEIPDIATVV

Compound | composite z-score [1] | z-score [2] | composite z-score [3] | composite z-score [4] | composite z-score [5] | composite z-score [6] | composite z-score [7] | composite z-score [8] | composite z-score [9] | composite z-score [10] | composite z-score [11] | composite Z-score [12] | composite z-score [13] | composite z-score [14] | composite z-score [15] | composite z-score [16] | composite z-score [17] | composite z-score [18] | composite z-score [19] | composite z-score [20]
COCCOC(=O)N1C(=O)[C@@]2(c3cc(C#CCC(C(=O)OC)C(=O)OC)ccc31)[C@H](C(=O)Nc1nc3ccccc3s1)[C@H]1C(=O)O[C@H](c3ccccc3)[C@H](c3ccccc3)N1[C@@H]2c1ccc(O)cc1 | 1.42 | -0.146 | 1.31 | 0.975 | -0.0869 | -0.0044 | -0.043 | 0.459 | 0.706 | 1.63 | 0.268 | 0.247 (inactive) | 0.512 | -0.0282 | 0.279 | 1.13 | 0.705 | 1.3 | 1.07 | 1.04
CC(C)C(=C=CC[C@H](O)c1ccccc1OCCO)C[C@H](O)COCc1ccccc1 | 0.257 | -1.88 | -0.274 | 0.444 | -0.457 | -0.128 | -0.0681 | -0.391 | -0.251 | 0.257 | 0.435 | -0.392 (inactive) | -0.122 | -0.172 | 0.736 | 1.08 | 0.565 | 0.24 | -0.163 | 0.377
O=C1NC(=O)C2C1C=CC(C(O)c1ccc([N+](=O)[O-])cc1)N2Nc1ccccn1 (stereo not given) | -0.382 | 0.403 | 0.33 | 0.259 | -0.746 | -0.102 | -0.138 | 0.0193 | 0.45 | -0.011 | -0.494 | -0.267 (inactive) | -0.173 | -0.0843 | 0.265 | 0.555 | 0.0223 | -0.413 | 0.472 | -0.257
CC1CC/C=C\[C@H]2OC34C=CCN(C(C)(C)C)C(=O)[C@H]3N(CCCO)C(=O)[C@@H]4C2C(=O)O1 (stereo not given in full) | -0.0793 | -0.751 | -0.19 | -0.128 | 0.588 | -0.105 | 0.0278 | 0.0215 | 1.42 | -1.18 | -1.53 | 0.398 (inactive) | -0.155 | -0.164 | 0.916 | 0.386 | 0.71 | -0.307 | -0.286 | -0.532
O=C(NCc1ccccc1)[C@@H]1c2ccccc2C(=O)N(Cc2cc(C(F)(F)F)cc(C(F)(F)F)c2)[C@H]1c1ccc(CO)cc1 | 1.38 | 0.0626 | 0.446 | 0.288 | -0.823 | 0.0257 | -0.0011 | -0.213 | 0.517 | 0.556 | -0.432 | -0.46 (inactive) | 0.104 | -0.008 | 0.185 | 1.55 | 0.92 | 1.3 | 0.755 | 0.609
O=C1N(Cc2ccccc2)c2ccccc2C[C@@]12COC(c1ccc(OCCCO)cc1)=N2 | 1.24 | -1.08 | -0.56 | 0.993 | 0.749 | 0.02 | 0.0018 | 1.39 | 1.58 | 0.802 | 0.809 | -0.267 (inactive) | 0.251 | -0.0595 | 0.471 | 2.51 | 0.756 | 1.15 | -0.366 | 0.582
COc1ccc([Si](C)(C)[C@@H]2[C@@H](CC(=O)N3Cc4ccccc4C[C@H]3CO)O[C@]3(C(=O)N(Cc4ccc(N5CCOC5=O)cc4)c4ccccc43)[C@H]2C)cc1 | 0.225 | -3.78 | 0.874 | -0.422 | -0.497 | -0.119 | 0.0639 | -0.339 | 1.86 | 1.42 | -0.289 | 1.54 (inactive) | 0.0803 | -0.128 | 0.624 | 1.12 | 0.313 | 1.27 | 1.26 | 1.16
C=CC[C@@]12N=C(c3ccc(OCCCO)cc3)O[C@@H]1c1ccccc1N(CCC)C2=O | 1.35 | -2.18 | 0.271 | 0.106 | -0.242 | -0.0485 | 0.337 | 0.164 | 1.2 | 1.77 | 0.727 | 0.414 (inactive) | 0.0968 | -0.0617 | 0.326 | 2.73 | -0.227 | 1.29 | 1.24 | 1.06
COc1ccc(CCNC(=O)[C@@H]2c3ccccc3C(=O)N(Cc3ccccc3OC)[C@H]2c2ccc(CO)cc2)cc1 | 1.16 | -1.27 | -0.321 | 0.527 | -0.103 | -0.0398 | -0.423 | 0.938 | 0.966 | 0.75 | 0.454 | 0.511 (inactive) | -0.176 | -0.0068 | 0.533 | 1.59 | 0.886 | 1.28 | -0.246 | 0.792
C=C(CCCC)/C(=C/C[C@H](OC(=O)c1ccncc1)c1ccc(OCCO)cc1)c1cnc2ccccc2c1 | -0.38 | -2.25 | 0.437 | 0.679 | -0.159 | -0.129 | -0.0146 | -0.125 | 0.49 | 2.52 | 0.667 | -0.0072 (inactive) | 0.0533 | -0.0891 | 0.755 | 1.74 | 0.111 | 1.31 | 1.11 | 1.13
